Mcl1 Bid PPI: disrupts binding of human Mcl-1 to Bid peptide; Q07820; TR-FRET Mcl-1/Bid-Dy647 peptide binding, 1536-well; inhibition, % at 21.7 µM; 0.97% of 220,000 active;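 active = compounds that cut the binding signal by more than half at the single screening dose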;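 note: His-tagged Mcl-1 with europium anti-His antibody binding Bid BH3 peptide; 0% = Mcl-1 plus peptide wells and 100% = peptide-only wells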
Bcl-xL primary: Bcl-xL (human) inhibition; Q07817; GST-Bcl-xL / FITC-Bim BH3 peptide fluorescence polarization; inhibition, % at 10.9 µM; 0.7% of 320,000 active;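 active = inhibition above the mean of all tested compounds plus 3 SD, cutoff set per campaign, cut at about 30% in these data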;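 note: 0% = DMSO wells and 100% = unlabeled Bim-BH3 peptide competitor; inhibitors lower millipolarization by displacing the labeled peptide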
Target sequence (Q07817 whole entry, looked up): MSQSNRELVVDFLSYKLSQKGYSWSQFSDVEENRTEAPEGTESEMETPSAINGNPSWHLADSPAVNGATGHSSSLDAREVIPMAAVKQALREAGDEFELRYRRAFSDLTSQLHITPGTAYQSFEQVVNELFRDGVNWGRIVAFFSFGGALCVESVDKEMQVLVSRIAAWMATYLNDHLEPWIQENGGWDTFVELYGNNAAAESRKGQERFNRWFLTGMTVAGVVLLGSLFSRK
Mcl1 Noxa PPI: Mcl-1/Noxa interaction inhibition. TR-FRET Mcl-1/Noxa peptide binding, 2 h. inhibition, % at 21.7 µM. 1.5% of 220,000 active. AID 1022;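 active = compounds that cut the protein-peptide binding signal by more than 50% relative to plate controls in a single-dose test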;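 note: His-tagged Mcl-1 with rhodamine Noxa BH3 peptide and terbium anti-His antibody; 0% = Mcl-1 plus Noxa peptide wells and 100% = peptide-only wells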
GLD-1 RNA inh: GLD-1-TGE RNA interaction inhibition (C. elegans); AID 2280; purified GLD-1 + fluorescein TGE RNA, fluorescence polarization; 0.44% of 320,000 active; inhibition, % at 5.96 µM;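 active = percent inhibition above a per-plate cutoff, the plate mean of test compounds plus 3 SD, cut at about 30% in these data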;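 note: 0% = DMSO wells with GLD-1 and probe and 100% = wells lacking GLD-1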
Target sequence (Q17339 whole entry, looked up): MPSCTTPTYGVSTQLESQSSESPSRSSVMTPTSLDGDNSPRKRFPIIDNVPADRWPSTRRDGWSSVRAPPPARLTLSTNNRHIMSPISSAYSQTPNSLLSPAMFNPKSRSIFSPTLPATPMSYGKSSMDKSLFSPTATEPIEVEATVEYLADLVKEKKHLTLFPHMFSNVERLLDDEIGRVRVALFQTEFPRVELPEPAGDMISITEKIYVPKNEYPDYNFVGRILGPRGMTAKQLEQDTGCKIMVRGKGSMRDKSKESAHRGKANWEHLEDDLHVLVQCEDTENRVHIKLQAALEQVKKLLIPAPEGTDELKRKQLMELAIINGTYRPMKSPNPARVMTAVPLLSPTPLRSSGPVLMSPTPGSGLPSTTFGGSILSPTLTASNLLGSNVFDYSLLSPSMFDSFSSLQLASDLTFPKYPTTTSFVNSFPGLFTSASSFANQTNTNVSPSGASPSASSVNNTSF
Bim-Mcl-1: human Bim-Mcl-1 interaction inhibition | inhibition, % at 10 µM | 0.1% of 190,000 active | Bead-based flow cytometry, Bim peptide-Mcl-1 binding | AID 1009 | Q07820; in the data active = inhibition above about 40%;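 note: 0% = no compound tracer wells and 100% = peptide blocker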
MCL1-BIM inh: inhibitors of human MCL1 binding to BIM-BH3 peptide | Q07820 | GST-MCL1 / FITC-Bim-BH3 fluorescence polarization | inhibition, % at 10.9 µM | 0.68% of 320,000 active | AID 2057;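 active = inhibition above the mean inhibition of all tested compounds plus 3 SD, set per campaign, cut at about 40% in these data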;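 note: 0% = DMSO wells and 100% = unlabeled Bim-BH3 peptide control; higher means more loss of mP so more displacement of Bim peptide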
Starred values were filed as active, the others as inactive; x = not tested or not shown. This is a sample that favours compounds with a hit; in the whole collection about 2.3% have one here.

SMILES | Mcl1 Bid PPI | Bcl-xL primary | Mcl1 Noxa PPI | GLD-1 RNA inh | Bim-Mcl-1 | MCL1-BIM inh
CNC(=O)OCc1n(C)cc[n+]1C | 87.1* | -12.9 | -18.1 | 12.2 | -4.0 | -21.2
O=C(O)CCC(=O)NCCC1=c2ccccc2=N/C1=C\c1c(O)n(Cc2ccc(F)cc2)c(=S)[nH]c1=O | 100.2* | 7.4 | 103.5* | 4.8 | x | 8.1
C[C@H](NC(=O)N1C[C@H]2C[C@@H](C1)c1cccc(=O)n1C2)C(=O)Nc1ccccc1F | x | 4.1 | x | -3.5 | x | -4.8
CCOc1cc(C=C2C(=O)NC(=O)NC2=O)ccc1OS(=O)(=O)c1ccccc1 | -1.8 | 5.8 | 60.4* | 0.6 | -1.0 | 8.7
CCCOP(=O)(OCCC)C(NC(=O)c1ccccc1)=C(Cl)Cl | 90.8* | 4.5 | -8.1 | -0.8 | 0.0 | 4.4
CN1CCN2c3ccc(N)cc3CC3(C(=O)NC(=O)NC3=O)C2C1 (stereo not drawn) | 96.9* | x | 35.2 | x | x | x
O=C1Nc2ccccc2C1Cc1nc2ccccc2c(=O)n1-c1ccccc1 (stereo not drawn) | 54.0* | 2.0 | 26.6 | 2.8 | x | -0.5
O=[N+]([O-])c1ccc(N2CCOCC2)c2ccncc12 | -15.8 | 2.2 | 5.9 | 4.4 | 1.0 | 3.2
CN(C)c1ccc(/C=C/C=C2/C(=O)NC(=O)N(c3ccccc3)C2=O)cc1 | 51.5* | x | 58.2* | x | 1.0 | x
CN1C(=O)C(Cc2nc3ccccc3c(=O)n2-c2ccccc2)c2ccccc21 (stereo not drawn) | -30.7 | -2.2 | 5.0 | 5.4 | -2.0 | 4.2
COC(=O)C1=C(c2cccc(OC)c2OC)C[C@@H]2CC[C@H]1N2C(=O)N1CCC(C)CC1 | x | 3.3 | x | 9.4 | x | 8.0
O=C(N/N=C/c1c(O)n(Cc2ccc(F)cc2)c(=O)[nH]c1=O)c1ccccc1 | -52.0 | 5.5 | -85.2 | -0.8 | x | 32.9
COc1cc(O)c(C(=O)O)c(-c2cc(O)c(O)cc2C)c1 | -35.8 | 17.4 | 92.6* | 3.4 | x | 27.9
Oc1ccc2c3c1O[C@H]1c4[nH]c5ccccc5c4C[C@@]4(O)[C@@H](C2)N(CC2CC2)CC[C@]314 | x | 1.6 | x | 2.6 | x | 3.1
O=C(O)CP(=O)(O)c1ccc(Cl)cc1 | -2.2 | 5.3 | 4.0 | 8.8 | 0.0 | -8.9
CN(C)C(=O)Oc1noc2cc(Cl)ccc12 | -15.1 | 6.2 | 4.5 | -4.9 | x | 1.6
COC(=O)C1=CO[C@H](C)[C@H]2CN3CC[C@@]4(C(=O)Nc5ccccc54)[C@@H]3C[C@H]12 | x | 1.7 | x | 4.2 | x | -3.8
COc1cc(C=C2C(=O)NC(=O)NC2=O)ccc1OS(=O)(=O)c1ccccc1[N+](=O)[O-] | x | 6.5 | x | 9.0 | x | 13.3
COc1ccc(P2(=O)Nc3ccccc3N2)cc1 | -100.7 | 61.7* | 42.0 | 14.7 | 3.0 | 51.8*
Cc1cc([N+](=O)[O-])c2ccccc2[n+]1[O-] | -24.1 | 3.7 | -21.9 | 5.2 | x | -1.4
O=c1[nH]c(=O)n(CCc2ccccc2)c(O)c1C=NCc1ccc2c(c1)OCO2 | 67.3* | -5.9 | -103.4 | 0.9 | -1.0 | -3.4
CCc1cc(=O)oc2cc(OCC(=O)N3C[C@H]4C[C@@H](C3)c3cccc(=O)n3C4)c(Cl)cc12 | x | -0.3 | x | 7.5 | x | 7.3
Cc1cc(N2CCCCC2)ccc1C=C1C(=O)N(C)C(=S)N(C)C1=O | -12.1 | -14.1 | 68.4* | -8.8 | -4.0 | -32.0
COc1cc(N2CCOCC2)ccc1C=C1C(=O)NC(=O)NC1=O | -45.2 | 0.0 | 2.5 | 4.1 | 42.0* | -10.6
COC(=O)C1=C(c2ccc3ccccc3c2)C[C@@H]2CC[C@H]1N2C(=O)NC1CC1 | x | 3.0 | x | -4.9 | x | 1.9
SMILES | Mcl1 Bid PPI | Bcl-xL primary | Mcl1 Noxa PPI | GLD-1 RNA inh | Bim-Mcl-1 | MCL1-BIM inh
O=C1NC(=O)N(c2ccccc2)C(=O)/C1=C/C=C/c1ccco1 | -47.1 | 14.2 | -3.8 | 12.1 | x | -2.9
OC(c1cccc(Cl)c1)(c1cccc(Cl)c1)C1CN2CCC1CC2 (stereo not drawn) | -14.8 | -1.0 | 15.5 | -3.9 | -8.0 | 1.2
CN1c2ccccc2Oc2ccccc21 | -11.3 | 4.2 | 68.6* | -6.4 | -5.0 | 9.6
CCCCOc1ccc(CC2C(=O)N(C)C(=O)N(C)C2=O)cc1 | 72.5* | -5.4 | 26.0 | 0.8 | -2.0 | -7.6
COC(=O)c1c(C)[nH]c(C(=O)C(C)[N+]23CCN(CC2)CC3)c1C (stereo not drawn) | 73.6* | 4.2 | -1.5 | -0.5 | 0.0 | 5.7
N#CC(C#N)=NNc1ccc(S(N)(=O)=O)cc1 | -149.6 | 16.4 | 87.9* | 1.0 | x | 20.2
C=C[C@H]1CN2CC[C@H]1C[C@@H]2[C@@H](O)c1ccnc2ccccc12 | x | 5.9 | x | 22.2 | x | 7.0
COc1cc(C(=O)OC2C[C@H]3CC[C@@H](C2)N3)ccc1O (stereo partly drawn) | x | 6.1 | x | -1.5 | x | 5.0
Cc1ccc(-c2ccc(=O)n(CC(=O)N3CCC4(CC3)OCCO4)n2)cc1 | 4.0 | 5.1 | 19.2 | -1.6 | -3.0 | 2.1
CN(C=O)CP(=O)(O)CN(C)C=O | 59.7* | 7.2 | 5.9 | 4.7 | -2.0 | 2.4
COP(=O)(CC(=O)O)c1ccccc1 (stereo not drawn) | -14.7 | 0.8 | -0.1 | -2.6 | 95.0* | -0.1
CN1C(=O)N(C)C(=O)C2(Cc3cc(N)ccc3N3CCN(c4ccccc4F)CC32)C1=O (stereo not drawn) | 91.2* | 20.4 | 56.7* | 13.2 | 4.0 | 18.2
C[C@]12CC[C@@H]3c4ccc(O)c(O)c4CC[C@H]3[C@@H]1CC[C@@H]2O | -76.2 | 10.6 | 63.9* | 3.6 | 4.0 | 14.5
Brc1ccc(-[n+]2c(-c3ccccc3)cc(-c3ccccc3)cc2-c2ccccc2)cc1 | x | -2.4 | x | -0.7 | x | -4.7
Cc1ccc(-c2nc(CS(=O)CC(=O)N3CCC4(CC3)OCCO4)c(C)o2)cc1 (stereo not drawn) | 85.4* | 1.2 | -22.1 | 11.4 | 2.0 | -2.5
c1ccc2c(c1)CNc1ccccc1O2 | -39.5 | 5.0 | 2.2 | 7.5 | 0.0 | 8.0
CCOP(=O)(OCC)C(O)c1ccc(N(C)C)cc1 (stereo not drawn) | 57.7* | 6.1 | -2.3 | 6.2 | x | 8.2
Cc1ccc(-n2nc(C)cc2NC(=O)COc2cc(C)cc3oc(=O)c4c(c23)CCC4)cc1 | 5.7 | -1.0 | 106.0* | 6.7 | -1.0 | -0.1
C=C(c1ccccc1)P(=O)(O)O | 13.6 | -1.3 | 29.7 | 2.8 | -5.0 | -4.2
CCCCCCn1c(O)c(C=NCCN2CCCCC2)c(=O)[nH]c1=O | -15.3 | 6.1 | 7.0 | -4.2 | 0.0 | 1.1
Oc1ccc2c3c1O[C@H]1c4[nH]c5ccccc5c4C[C@@]4(O)C(C2)N(CC2CC2)CC[C@]314 | 12.6 | 19.4 | 17.3 | 0.5 | 0.0 | 65.8*
O=P(O)(O)C#Cc1ccccc1 | 96.4* | x | 12.2 | x | -4.0 | x
O=C1NC(=O)C2(Cc3ccccc3N3CCCC32)C(=O)N1 (stereo not drawn) | -3.9 | 36.6* | 9.9 | 19.4 | 0.0 | 35.5
CCCCCCn1c(O)c(C=NCCN2CCOCC2)c(=O)[nH]c1=O | 99.4* | -8.1 | 25.2 | -9.1 | -1.0 | -15.6

Screens (PubChem BioAssay)
